Values without a mark were called inactive. Inconclusive results are not listed. A call without a number means that no potency is given here. Calls of active or inactive are those of the source. Calls come from the whole dose curve; as a rule, active = well fitted curve in the direction sought with a large enough effect in the repeat runs; inconclusive = weak or mixed curves; inactive = no such curve, though single readings can be large; an effect the other way counts as inactive or inconclusive.
Assays:
[1] = qHTS RealTime-Glo MT Cell Viability Assay in HepG2 cells - 40 hour (AID 1224870); note: nearly all actives have a fitted effect of over 50% in size
In short: (§1)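 HepG2 cells mixed with RealTime-Glo MT reagents (NanoLuc plus cell-permeant prosubstrate) were seeded at 600 cells/well, incubated 5 h at 37 C/5% CO2, then pinned with compounds in DMSO; nonlytic luminescence tracked viability during 40 h treatment.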

[2] = A CellTox Green Cytotoxicity Assay to monitor cytotoxicity in HEK293 cells - 40 hour (AID 1224871); note: nearly all actives have a fitted effect of over 45% in size
In short: (§2)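 Real-time, in one plate: 600 HEK293 cells/well with dead-cell DNA dye, pinned compound after 5 h, 37 C incubation over 40 h; viable cells give no appreciable fluorescence.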

[3] = qHTS RealTime-Glo MT Cell Viability Assay in HepG2 cells - 8 hour (AID 1224873); note: nearly all actives have a fitted effect of over 55% in size
In short: as §1

[4] = qHTS RealTime-Glo MT Cell Viability Assay in HEK293 cells - 40 hour (AID 1224874); conditions: RealTime-Glo luminescence; max response: stronger effect = lower value; note: nearly all actives have a fitted effect of over 50% in size; note: potency is the fitted concentration of half-maximal effect
In short: (§3)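 Kinetic, non-lysing viability readout. Seed HEK293 (600/well) with reagent, incubate 5 h at 37 C/5% CO2, pin 23 nL compound in DMSO, incubate at 37 C, read luminescence at 0, 8, 16, 24, 32, 40 h.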

[5] = A CellTox Green Cytotoxicity Assay to monitor cytotoxicity in HEK293 cells - 24 hour (AID 1224875); note: series mostly up to about 77 µM; nearly all actives have a fitted effect of over 45% in size
In short: as §2

[6] = A CellTox Green Cytotoxicity Assay to monitor cytotoxicity in HepG2 cells - 16 hour (AID 1224876); note: nearly all actives have a fitted effect of over 45% in size
In short: (§4)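 Cytotoxicity was tracked as dead-cell DNA fluorescence in HepG2 cells treated with test compounds at 37 C; each time-point value comes from one kinetic series spanning 0, 8, 16, 24, 32 and 40 h.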

[7] = qHTS RealTime-Glo MT Cell Viability Assay in HepG2 cells - 32 hour (AID 1224877); note: nearly all actives have a fitted effect of over 55% in size
In short: (§5)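 Real-time, nonlytic viability: 600 HepG2 cells/well mixed with NanoLuc enzyme plus prosubstrate; 5 h settle, compound (DMSO) added by pintool; luminescence monitored over 40 h at 37 C.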

[8] = A CellTox Green Cytotoxicity Assay to monitor cytotoxicity in HepG2 cells - 24 hour (AID 1224878); note: nearly all actives have a fitted effect of over 45% in size
In short: as §4

[9] = A CellTox Green Cytotoxicity Assay to monitor cytotoxicity in HepG2 cells - 40 hour (AID 1224879); note: nearly all actives have a fitted effect of over 40% in size
In short: as §4

[10] = qHTS RealTime-Glo MT Cell Viability Assay in HEK293 cells - 0 hour (AID 1224880)
In short: as §3

[11] = A CellTox Green Cytotoxicity Assay to monitor cytotoxicity in HEK293 cells - 32 hour (AID 1224881); note: nearly all actives have a fitted effect of over 40% in size
In short: as §2

[12] = A CellTox Green Cytotoxicity Assay to monitor cytotoxicity in HepG2 cells - 0 hour (AID 1224882); note: nearly all actives have a fitted effect of over 35% in size
In short: as §4

[13] = A CellTox Green Cytotoxicity Assay to monitor cytotoxicity in HepG2 cells - 32 hour (AID 1224883); note: nearly all actives have a fitted effect of over 50% in size
In short: as §4

[14] = A CellTox Green Cytotoxicity Assay to monitor cytotoxicity in HEK293 cells - 8 hour (AID 1224884); note: nearly all actives have a fitted effect of over 35% in size
In short: as §2

[15] = qHTS RealTime-Glo MT Cell Viability Assay in HepG2 cells - 16 hour (AID 1224885); note: nearly all actives have a fitted effect of over 50% in size
In short: as §5

[16] = qHTS RealTime-Glo MT Cell Viability Assay in HEK293 cells - 24 hour (AID 1224886)
In short: (§6)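 Cells + reagent dispensed (600 cells/well, HEK293) → 5 h at 37 C/5% CO2 → 23 nL compound in DMSO pinned → 40 h at 37 C → luminescence read at 0, 8, 16, 24, 32, 40 h.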

[17] = qHTS RealTime-Glo MT Cell Viability Assay in HEK293 cells - 8 hour (AID 1224887); note: nearly all actives have a fitted effect of over 50% in size; note: potency is the fitted concentration of half-maximal effect; for activity change, negative = cytotoxicity: top concentration of the series differs between compounds
In short: as §3

[18] = A CellTox Green Cytotoxicity Assay to monitor cytotoxicity in HEK293 cells - 16 hour (AID 1224888); note: nearly all actives have a fitted effect of over 35% in size
In short: as §2

[19] = qHTS RealTime-Glo MT Cell Viability Assay in HepG2 cells - 0 hour (AID 1224889); note: nearly all actives have a fitted effect of over 50% in size
In short: as §5

[20] = qHTS RealTime-Glo MT Cell Viability Assay in HEK293 cells - 16 hour (AID 1224872)
In short: as §6

FC(F)(Cl)C(F)(Cl)Cl
Potency [1]: inactive | Potency [2]: inactive | outcome [3]: inactive | max response [4]: 10.2% | Potency [5]: inactive | Potency [6]: inactive | Potency [7]: inactive | Potency [8]: inactive | Potency [9]: inactive | Potency [10]: inactive | Potency [11]: inactive | Potency [12]: inactive | Potency [13]: inactive | Potency [14]: inactive | outcome [15]: inactive | Potency [16]: inactive | Potency [17]: inactive | Potency [18]: inactive | Potency [19]: inactive

COC(=O)C(C)(C)C
Potency [1]: inactive | Potency [2]: inactive | outcome [3]: inactive | max response [4]: -22.6% | Potency [5]: inactive | Potency [6]: inactive | Potency [7]: inactive | Potency [8]: inactive | Potency [9]: inactive | Potency [10]: inactive | Potency [11]: inactive | Potency [12]: inactive | Potency [13]: inactive | Potency [14]: inactive | outcome [15]: inactive | Potency [17]: inactive | Potency [18]: inactive | Potency [19]: inactive

O=Cc1ccc(Cl)c([N+](=O)[O-])c1
Potency [1]: inactive | Potency [2]: inactive | Potency [20]: inactive | outcome [3]: inactive | Potency [5]: inactive | Potency [6]: inactive | Potency [7]: inactive | Potency [8]: inactive | Potency [10]: inactive | Potency [12]: inactive | Potency [14]: inactive | outcome [15]: inactive | Potency [17]: inactive | Potency [18]: inactive | Potency [19]: inactive

CCCCCCCCCCCCN1CCOCC1
Potency [1]: inactive | Potency [2]: inactive | outcome [3]: inactive | max response [4]: 4.57% | Potency [5]: inactive | Potency [6]: inactive | Potency [7]: inactive | Potency [8]: inactive | Potency [9]: inactive | Potency [11]: inactive | Potency [12]: inactive | Potency [13]: inactive | Potency [14]: inactive | outcome [15]: inactive | Potency [16]: inactive | Potency [17]: inactive | Potency [18]: inactive | Potency [19]: inactive

C=CCCC
Potency [1]: inactive | Potency [2]: inactive | outcome [3]: inactive | max response [4]: 18% | Potency [5]: inactive | Potency [6]: inactive | Potency [7]: inactive | Potency [8]: inactive | Potency [9]: inactive | Potency [11]: inactive | Potency [12]: inactive | Potency [13]: inactive | Potency [14]: inactive | outcome [15]: inactive | Potency [17]: inactive | Potency [18]: inactive | Potency [19]: inactive

CCOc1cc(OCC)c(C(C)=O)cc1OCC
Potency [1]: inactive | Potency [2]: inactive | outcome [3]: inactive | Potency [4]: 19.2 µM (active) | Potency [5]: inactive | Potency [6]: inactive | Potency [7]: inactive | Potency [8]: inactive | Potency [9]: inactive | Potency [10]: inactive | Potency [11]: inactive | Potency [12]: inactive | Potency [13]: inactive | Potency [14]: inactive | outcome [15]: inactive | Potency [17]: 19.2 µM (active) | Potency [18]: inactive | Potency [19]: inactive

O=C(O)c1ccccc1[N+](=O)[O-]
Potency [1]: inactive | Potency [2]: inactive | outcome [3]: inactive | max response [4]: 24.4% | Potency [5]: inactive | Potency [6]: inactive | Potency [7]: inactive | Potency [8]: inactive | Potency [9]: inactive | Potency [11]: inactive | Potency [12]: inactive | Potency [13]: inactive | Potency [14]: inactive | outcome [15]: inactive | Potency [17]: inactive | Potency [18]: inactive | Potency [19]: inactive

O=C(N[C@@H](Cc1ccccc1)[C@@H](O)C(=O)N1C[C@@H](O)[C@@H](O)C1)c1cc2cc(Cl)ccc2[nH]1
Potency [1]: inactive | Potency [2]: inactive | Potency [20]: inactive | outcome [3]: inactive | Potency [5]: inactive | Potency [7]: inactive | Potency [10]: inactive | Potency [11]: inactive | Potency [12]: inactive | Potency [14]: inactive | outcome [15]: inactive | Potency [17]: inactive | Potency [18]: inactive | Potency [19]: inactive

CCCCCCOC(=O)c1ccccc1
Potency [1]: inactive | Potency [2]: inactive | Potency [20]: inactive | outcome [3]: inactive | Potency [5]: inactive | Potency [6]: inactive | Potency [7]: inactive | Potency [8]: inactive | Potency [9]: inactive | Potency [10]: inactive | Potency [11]: inactive | Potency [12]: inactive | Potency [13]: inactive | outcome [15]: inactive | Potency [16]: inactive | Potency [17]: inactive | Potency [18]: inactive | Potency [19]: inactive

CC(C)=CCCC(C)C=O (centres undefined)
Potency [1]: inactive | Potency [2]: inactive | outcome [3]: inactive | max response [4]: 3.8% | Potency [5]: inactive | Potency [6]: inactive | Potency [7]: inactive | Potency [8]: inactive | Potency [9]: inactive | Potency [10]: inactive | Potency [12]: inactive | Potency [13]: inactive | Potency [14]: inactive | outcome [15]: inactive | Potency [16]: inactive | Potency [17]: inactive | Potency [18]: inactive | Potency [19]: inactive

CCCCCCCCCCCCSC#N
Potency [1]: inactive | Potency [2]: inactive | Potency [20]: inactive | outcome [3]: inactive | Potency [5]: inactive | Potency [6]: inactive | Potency [7]: inactive | Potency [8]: inactive | Potency [10]: inactive | Potency [11]: inactive | Potency [12]: inactive | Potency [13]: inactive | Potency [14]: inactive | outcome [15]: inactive | Potency [17]: inactive | Potency [18]: inactive | Potency [19]: inactive

O=C(O)c1ccc2c(c1)nc(C(=O)NC1CCN(C3CC3)CC1)n2Cc1cc(-c2ccc(Cl)s2)on1
activity change, negative = cytotoxic [1]: -1.55% [at 15.8 µM] | cytotoxicity increase [2]: -0.224% [at 15.8 µM] | viability change, negative = cytotoxic [3]: -2.47% [at 15.8 µM] | max response [4]: -1.71% | activity change [5]: 1.12% [at 15.8 µM, stronger effect = higher value] | cytotoxicity increase [6]: -9.11% [at 15.8 µM] | activity change, negative = cytotoxic [7]: -3.33% [at 15.8 µM] | cytotoxicity [8]: -2.25% [at 15.8 µM] | cytotoxicity increase [9]: -6.87% [at 15.8 µM] | activity change, negative = cytotoxicity [10]: -5.93% [at 15.8 µM] | cytotoxicity increase [11]: 1.64% [at 15.8 µM] | cytotoxicity [12]: -4.38% [at 15.8 µM] | cytotoxicity increase [13]: -6.61% [at 15.8 µM] | cytotoxicity increase [14]: -5.24% [at 15.8 µM] | activity change, negative = cytotoxicity [17]: 8.44% [at 15.8 µM] | activity change [18]: 0.74% [at 15.8 µM, stronger effect = higher value] | activity change, negative = cytotoxicity [19]: -12.8% [at 15.8 µM]

Clc1nc2ccccc2nc1Cl
Potency [1]: inactive | Potency [2]: inactive | Potency [20]: inactive | outcome [3]: inactive | Potency [5]: inactive | Potency [6]: inactive | Potency [7]: inactive | Potency [8]: inactive | Potency [9]: inactive | Potency [10]: inactive | Potency [11]: inactive | Potency [12]: inactive | Potency [13]: inactive | Potency [17]: inactive | Potency [18]: inactive | Potency [19]: inactive

O=C(Cl)c1ccc(F)c(Cl)c1
Potency [1]: inactive | Potency [2]: inactive | outcome [3]: inactive | max response [4]: 35.2% | Potency [5]: inactive | Potency [6]: inactive | Potency [7]: inactive | Potency [8]: inactive | Potency [9]: inactive | Potency [10]: inactive | Potency [11]: inactive | Potency [12]: inactive | Potency [13]: inactive | Potency [14]: inactive | outcome [15]: inactive | Potency [18]: inactive | Potency [19]: inactive

Reference: PubChem BioAssay (Tox21)
